Test results: PubChem BioAssay AID686978 (National Center for Advancing Translational Sciences (NCATS), 2013)
About 64,000 (15%) of roughly 420,000 compounds were called active. Inconclusive results (about 27%) are left out. The list is a sample of the results. Values without a mark were called inactive. The call rests on the fitted dose curve; in most records, active means well fitted inhibition curve with a large enough effect; inconclusive means small, poorly fitted or top-dose-only effect; inactive means flat fitted curve, though single readings scatter.

experiment: qHTS for Inhibitors of human tyrosyl-DNA phosphodiesterase 1 (TDP1): qHTS in cells in absence of CPT; conditions: DT40 Tdp1-/- hTDP1 cells, no CPT, ATP luminescence, 48 h; activity change, negative = growth inhibition: at 46.2 µM (top of the series); further: nearly all actives have a fitted effect of over 55% in size
How it was run: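 Compound effects on proliferation are scored in DT40 Tdp1-/-;hTDP1 cells in the absence of CPT. ATP levels (CellTiter-Glo luminescence) are recorded after a ≥48 hr, 37 °C incubation.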
On the % scale 0 is the no-effect control and ±100 the full control effect; potency means the concentration at half of the fitted maximal effect.

Structure (SMILES) | activity change, negative = growth inhibition | Potency
CC1(c2ccccc2Cl)NC(=O)N(CC(=O)NC(=O)NCc2ccco2)C1=O (stereo not given) | -5.22% | 
CC12C(=O)N(c3ccccc3)C(=O)C1C(c1ccccc1)N1CCCN12 (stereo not given) | -2.82% | 
Cc1cc(Nc2cccc(C(F)(F)F)c2)nc2ccc(NC(=O)c3ccc(=O)[nH]c3)cc12 |  | 4.61 µM (active)
CCOC(=O)COn1c(=O)c(-c2ccc(OCC)cc2)[n+]([O-])c2ccccc21 | -0.585% | 
CCc1ccc(C(CNc2nc(C(F)(F)F)nc3ccccc23)N(C)C)cc1 (stereo not given) |  | 18.4 µM (active)
C=CCNC(=S)NNC(=O)COc1c(Cl)cc(Cl)cc1Cl | -26.5% | 
Cc1noc(C)c1NC(=O)Nc1ccc2c(c1)C(=O)N([C@H](C)CO)C[C@H](C)[C@@H](CN(C)C(=O)Nc1ccccc1)O2 | -1.47% | 
Cc1ccc(S(=O)(=O)N2CCC(=O)N([C@H](COCc3ccccc3)Cc3ccccc3)CC2)cc1 |  | 18.4 µM (active)
CCCNC(=O)CCn1cc(-c2ccc(OC)cc2)nc1CCN | -11.7% | 
C=C(Br)Cn1c(CCCC)nc2ccccc21 |  | 11.6 µM (active)
COc1ccc(Cn2c(-c3ccc(Cl)cc3)c[n+]3ccccc23)cc1 |  | 1.16 µM (active)
CC(C)=CCCC1(C)C=Cc2c(ccc3c2[nH]c2cc(O)c(C)cc23)O1 (stereo not given) |  | 16.4 µM (active)
O=C(NCc1cccc(CNC(=O)Nc2cccc(O)c2)c1)Nc1cccc(O)c1 | -4.41% | 
COc1ccc(CCNC(=O)COC(=O)Cc2cccc(F)c2)cc1 | -11.1% | 
Cc1ccc(CN2CCC(n3nccc3NC(=O)CCCc3ccccc3)CC2)o1 | -21.2% | 
NC(=O)COC(=O)c1ccc2c(c1)C(=O)N(Cc1ccco1)C2=O | -3.81% | 
CC(C)Nc1nnc(SC(C)C(=O)N(C)C2CCCCC2)s1 (stereo not given) | -20.8% | 
Cc1cccc(NC(=O)CSc2nnc(NC(=O)CN3CCOCC3)s2)c1 | -27.8% | 
CCC(=O)Nc1c(C)n[nH]c1C | -10% | 
O=C(CCN1CCN(c2ccccc2)CC1)NNC(=S)Nc1ccccc1 | 2.36% | 
COC(=O)c1ccccc1NC(=O)CN(Cc1ccccc1)S(C)(=O)=O | -23.5% | 
Cc1ccccc1NC(=O)COc1cccc2c1CCNC2=O | -29.1% | 
CN(C)N(C)C(=O)C(O)(c1ccccc1)c1ccccc1 | -0.464% | 
Cc1csc(NC(=S)Nc2cccc(Cl)c2)n1 |  | 4.61 µM (active)
OCc1ccc(OCCCOc2cccc3cccnc23)cc1 | 5.78% | 

Structure (SMILES) | activity change, negative = growth inhibition | Potency
CC(CNS(=O)(=O)c1ccc(Br)cc1)CN(C)C (stereo not given) | -28.4% | 
Cc1cc(C)cc(C(=O)OCC(=O)NCCNC(=O)COC(=O)c2cc(C)cc(C)c2)c1 | -4.36% | 
O=S(=O)(NCC1CC1)c1ccc(F)c(Cl)c1 | 28.1% | 
COc1cc(C(=O)N2CCN(C3CCC(C)CC3)CC2)cc(OC)c1OC (stereo not given) | 5.51% | 
O=C1CC2(CCCCC2)Oc2ccc(OCC(=O)N3CCOCC3)cc21 | -23.5% | 
Cc1c(NC(=O)c2c([N+](=O)[O-])cnn2C)c(=O)n(-c2ccccc2)n1C | 5.36% | 
COc1ccc(C2C(=O)N(C3CCCCC3)CC(=O)N2Cc2ccccc2Cl)cc1OC (stereo not given) | -3.49% | 
COc1ccc(CNCCCNCc2ccc(OC)c(OC)c2)cc1OC | -14.4% | 
CN(Cc1ccccc1F)C(=O)C(Cc1ccccc1)NC(=O)c1ccccc1 (stereo not given) |  | 16.4 µM (active)
Cc1ccc(N(Cc2ccc(C(=O)Nc3ccccc3C(=O)NCc3ccco3)cc2)S(C)(=O)=O)cc1C |  | 18.4 µM (active)
COc1ccc(CN2CCc3nc(Nc4ccccc4)ncc3C2)c(OC)c1OC |  | 20.6 µM (active)
CC(C)CNC(=S)NNC(=O)c1ccccc1OC(F)F | -12.1% | 
CCOc1ccc(S(=O)(=O)N2CCN(C(=S)NCC3CCCO3)CC2)cc1 (stereo not given) | -17.7% | 
Cc1ccc(CNC(=O)c2c(-c3ccccc3)noc2C)cc1 | -4.56% | 
COCCOC(=O)C1=C(C)NC(=O)NC1c1cc2c(cc1Br)OCO2 (stereo not given) | -5.22% | 
O=C(O)C1=NN(c2c(F)c(F)cc(F)c2F)C(=O)CC1 | 13% | 
O=C(Nc1cccc(-c2cccc(Cl)c2)c1)C1CCN(C2CCC2)CC1 |  | 23.1 µM (active)
O=C(Nn1cnnc1)c1cc(Cl)ccc1Cl | -10.9% | 
O=c1[nH]c2c(c(=O)n1-c1ccccc1)CCO2 | -19.7% | 
NC(=O)C1=C[C@H](c2csc3ccccc23)C[C@H](OCc2ccc(CO)cc2)O1 |  | 20.6 µM (active)
Cn1nc(-c2ccccc2)c(CSc2cccc(Cl)c2)c1Cl |  | 18.4 µM (active)
CCOC(=O)c1sc(/N=C/C2=C(O)CC(C)(C)CC2=O)c(C(=O)OCC)c1C | 2.25% | 
CCCS(=O)(=O)NC(=O)C1(C)CCCN(C(=O)c2cc(C)on2)C1 (stereo not given) | 0.826% | 
CC1(C)OC(=O)C2=C(C[C@@H](C3CC3)O[C@H]2c2ccc(Cl)cc2)O1 |  | inactive
CCOc1ccc2[nH]c(=O)c(C(c3nnnn3CCOC)N3CCOCC3)cc2c1 (stereo not given) | 5.67% | 

Structure (SMILES) | activity change, negative = growth inhibition | Potency
C/C(=N\NC(=O)c1ccccc1C)c1ccc(N2CCOCC2)cc1 | -7.6% | 
OC1CSc2nc3ccccc3n2C1 (stereo not given) | 4.08% | 
CCOc1ccccc1CNC(=O)c1cnc2c(-c3ccc(OCC)c(OCC)c3)c(C)nn2c1C |  | 11.6 µM (active)
CCNC(=O)COC(=O)CCNC(=O)c1cccc(C)c1 | -4.54% | 
CCOC(=O)C(NC(=O)CC(C)C)(Nc1sc2c(c1C(N)=O)CCCC2)C(F)(F)F (stereo not given) | -25.5% | 
CC1(C(=O)NS(=O)(=O)c2cccc(OC(F)F)c2)CCN1C(=O)C1CC1 (stereo not given) | 2.72% | 
Cc1cc(C)c2nc(NC(=O)C3CCCO3)sc2c1 (stereo not given) | -22.2% | 
Cc1cccc(NC(=O)/C(=C\c2ccco2)NC(=O)c2ccccc2)c1 | 5.21% | 
CS(=O)(=O)c1ccc(-c2nnn(CC(=O)Nc3ccc4c(c3)OCCO4)n2)cc1 | -22.9% | 
Cc1ccc(CNC(=O)CCNC(=O)Cn2ccc3ccccc3c2=O)cc1 | -6.74% | 
COCCn1c(CCC(=O)Nc2cc(C)ccc2C)nc2cccnc21 | -22.2% | 
CCN(CC)c1ccc(NC(=O)CN2CCN(c3ccccn3)CC2)cc1 |  | inactive
CC(C)NC(=O)c1ccc(Sc2ccccc2)c([N+](=O)[O-])c1 | -5.56% | 
CCOc1ccc(C(=O)Nc2cc(Cl)ccc2-n2cncn2)cc1OC |  | inactive
O=C(COC(=O)c1ncc(Cl)c(Cl)c1Cl)NC1CCS(=O)(=O)C1 (stereo not given) | 0.826% | 
CCc1ccc(C(=O)NN=C2CCCCCC2)s1 | 5.13% | 
COc1ccc(-c2nc3cnc(OC)nc3n(Cc3ccc(F)cc3)c2=O)cc1 | -15% | 
Cc1nn2c(=O)cc(COC(=O)c3cccc(NC(=O)COc4ccccc4Cl)c3)nc2s1 | -2.4% | 
O=C(CN1CCN(c2cccc(Cl)c2)CC1)Nc1ccc(S(=O)(=O)N2CCOCC2)cc1 |  | 8.2 µM (active)
Cc1nc(C(F)(F)F)ccc1C(=O)N1CCC1(C)C(=O)NS(=O)(=O)c1ccccc1Cl (stereo not given) | 4.11% | 
COc1ccccc1CNC(=O)CCCn1c(=O)c2ccccc2n(CC(=O)Nc2ccc(C)cc2Cl)c1=O | -24.6% | 
CCCN1CNC(=S)N(CCc2ccccc2)C1 | -27.4% | 
CN(CC(=O)NCCc1ccccn1)S(=O)(=O)c1ccc(Cl)cc1 | 0.788% | 
CN(C(=O)c1ccno1)c1nnc(-c2cccnc2)s1 | -0.876% | 
COc1ccc(Cl)cc1NC(=O)CN(C)C(=O)c1cc2ccccc2cc1OC |  | 18.4 µM (active)
